High-throughput results (PubChem BioAssay)
ST2 IL33 inh: inhibitors of human ST2 (IL1RL1) binding to IL-33; Q01638; AlphaLISA ST2-Fc/biotin-IL-33 interaction, 1 h; inhibition, % for hits at 17 µM; 78,000 tested, 2.3% active; AID 1259354; in the data active = inhibition above about 30%
Target sequence (Q01638 whole entry, looked up): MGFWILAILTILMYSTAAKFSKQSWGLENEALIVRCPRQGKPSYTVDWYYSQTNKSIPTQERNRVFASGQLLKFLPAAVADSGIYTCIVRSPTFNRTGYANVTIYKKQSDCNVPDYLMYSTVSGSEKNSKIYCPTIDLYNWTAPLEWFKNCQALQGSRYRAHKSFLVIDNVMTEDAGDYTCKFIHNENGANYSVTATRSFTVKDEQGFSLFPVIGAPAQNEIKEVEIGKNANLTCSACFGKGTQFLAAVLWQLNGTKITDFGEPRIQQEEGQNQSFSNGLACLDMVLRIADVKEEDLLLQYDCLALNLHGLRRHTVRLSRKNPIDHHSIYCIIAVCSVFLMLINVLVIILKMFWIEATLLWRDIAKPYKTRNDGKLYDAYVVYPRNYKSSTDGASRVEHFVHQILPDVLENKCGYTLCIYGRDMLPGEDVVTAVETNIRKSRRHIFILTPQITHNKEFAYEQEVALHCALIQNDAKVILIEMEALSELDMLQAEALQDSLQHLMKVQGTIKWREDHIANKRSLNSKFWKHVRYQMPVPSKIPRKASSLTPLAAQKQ
* hit, by the source's call; ! = repeats disagree. The entries come from a sample that favours hits as a whole.

Results for Cc1ccc(N2CN=C3SCC(=O)N3C2)cc1C ?
ST2 IL33 inh: 37.0%*

Results for COc1ccc(CNC(=O)C[C@@H]2CCNC[C@@H]2Cc2cc(-c3ccccc3)on2)cc1OC ?
ST2 IL33 inh: inactive

Results for O=C(c1ccc2ncccc2c1)N1CCOc2ccc(CN3CCc4ccccc4C3)cc2C1 ?
ST2 IL33 inh: inactive

How did CSc1ccc(CNC(=O)C2COc3ccccc3O2)cc1 (centres undefined) do in these assays?
ST2 IL33 inh: inactive

Results for CC(=O)Nc1ccc(Nc2nc(C)cc(Nc3ccc(C)cc3)n2)cc1 ?
ST2 IL33 inh: inactive

How did COCCNC(=O)c1cc2cc3ccc(OC)cc3nc2o1 do in these assays?
ST2 IL33 inh: inactive

How did Cc1cccc(-c2cn[nH]c2C2CCN(C(=O)c3noc(C)c3CO)CC2)c1 do in these assays?
ST2 IL33 inh: inactive

What do the screens show for `O=C1OC(c2ccc(Br)cc2)=N/C1=C\C=C\c1ccccc1`?
ST2 IL33 inh: inactive

How did O=[N+]([O-])c1cc(Br)cc(C=Nc2ccc(Br)cc2)c1O do in these assays?
ST2 IL33 inh: inactive

Results for COC(=O)[C@@H]1Cc2ncn(Cc3ccc(OC)cc3)c2CN1Cc1ccc(OC)cc1 ?
ST2 IL33 inh: 89.0%*

How did Cc1ccc(NC(=O)c2ccc(C)c(S(=O)(=O)Nc3ccccn3)c2)cc1 do in these assays?
ST2 IL33 inh: inactive

Results for COc1ccc(N=c2scc(-c3ccc(I)cc3)n2CCO)cc1 ?
ST2 IL33 inh: 55.0%*

How did COc1ccc(-c2noc(CCC(=O)NCc3ccc4c(c3)OCO4)n2)cc1 do in these assays?
ST2 IL33 inh: inactive

What do the screens show for `COc1ccc(/C=C2\SC(=O)N(CC(=O)N3CCCCC3)C2=O)cc1OC`?
ST2 IL33 inh: inactive

How did O=C(NCc1ccc2c(c1)OCO2)[C@H](CSCc1ccccc1)N1Cc2ccccc2C1=O do in these assays?
ST2 IL33 inh: inactive

What do the screens show for `O=c1cc2oc3cc(O)c(O)cc3c(-c3ccccc3)c-2cc1O`?
ST2 IL33 inh: 36.0%*

What do the screens show for `N#CC(C#N)=C1C(Cl)=C(N2CCCCC2)c2ccccc21`?
ST2 IL33 inh: 82.0%*

How did CC(C)CC(C(=O)Nc1cccc(Cl)c1)N1C(=O)c2ccccc2C1=O (centres undefined) do in these assays?
ST2 IL33 inh: inactive

Results for CC(C)C(Cn1ccnc1)NC(=O)c1ccccc1N1CCOCC1 (centres undefined) ?
ST2 IL33 inh: inactive

How did COc1ccc(C(C)=O)cc1N1C(=O)C2C3C=CC(C3)C2C1=O (centres undefined) do in these assays?
ST2 IL33 inh: inactive

How did O=C(C[C@@H]1O[C@H](CNCc2ccc(F)cc2)[C@@H](O)[C@H]1O)N1CCN(c2ccccc2)CC1 do in these assays?
ST2 IL33 inh: inactive

Results for O=C(O)c1cc(-c2ccccc2)nn1-c1ccccc1 ?
ST2 IL33 inh: inactive

How did O=C(/C=C/c1ccc2c(c1)OCO2)Nc1cccc(Cl)c1 do in these assays?
ST2 IL33 inh: inactive

Results for C=CCOc1ccc(/C=C2/C(=O)N(c3ccc(Cl)c(Cl)c3)N=C2C)cc1OC ?
ST2 IL33 inh: inactive

How did O=C(NCc1ccc(Cl)cc1)c1ccc(NC2=NC3CS(=O)(=O)CC3S2)cc1 (centres undefined) do in these assays?
ST2 IL33 inh: inactive

What do the screens show for `Cc1sc2nc3c(C(=O)NCc4cccs4)cccn3c(=O)c2c1C`?
ST2 IL33 inh: inactive

Results for CCOC(=O)C1CCCN(C2CCN(c3ccc(NC(=O)CCc4ccccc4)cc3)CC2)C1 (centres undefined) ?
ST2 IL33 inh: inactive

What do the screens show for `CCCc1cc(NCC2CNCCOC2)nc(C)n1` (centres undefined)?
ST2 IL33 inh: inactive

Results for Cc1ccc(CN2CCSc3ccc(C(=O)NCCCN4CCCC4=O)cc32)cc1 ?
ST2 IL33 inh: inactive

What do the screens show for `Cc1ccc2oc(-c3ccc(NC(=O)c4ccc5c(c4)OCCO5)cc3O)nc2c1`?
ST2 IL33 inh: 32.0%*

What do the screens show for `CCCc1nc(C)cc(N(C)Cc2ccnc(C)c2)n1`?
ST2 IL33 inh: inactive

What do the screens show for `COc1ccc(Cl)cc1NC(=O)c1cccs1`?
ST2 IL33 inh: inactive

What do the screens show for `CN(C)CCNc1ccc(Cl)cc1[N+](=O)[O-]`?
ST2 IL33 inh: inactive

What do the screens show for `COCCNC(=O)c1cc(-c2ccco2)on1`?
ST2 IL33 inh: inactive

What do the screens show for `COc1ccc2oc(=O)c(NC(=O)/C=C/c3ccccc3)cc2c1`?
ST2 IL33 inh: inactive

How did N#C/C(=C\Nc1cccc(C(F)(F)F)c1)c1nc(-c2cc3ccccc3oc2=O)cs1 do in these assays?
ST2 IL33 inh: inactive

How did O=[N+]([O-])c1ccc(S(=O)(=O)N2CCN(c3ccccc3)CC2)cc1 do in these assays?
ST2 IL33 inh: inactive

How did COc1ccc(CN2CCNC(=O)C2CC(=O)NCc2cccc(Cl)c2)c(F)c1 (centres undefined) do in these assays?
ST2 IL33 inh: inactive

What do the screens show for `O=C(c1ccccc1F)n1nnc2ccccc21`?
ST2 IL33 inh: inactive

Results for O=C1C=C(/C=C/c2ccccc2)C[C@H](c2ccccc2)[C@H]1n1nnc([N+](=O)[O-])n1 ?
ST2 IL33 inh: 58.0%*

What do the screens show for `CCN(CC)CCNC(=O)c1ccc(N=Cc2cc(Cl)cc(Cl)c2O)cc1`?
ST2 IL33 inh: inactive

How did Cc1ccc(S(=O)(=O)NC(c2ccccc2)c2ccccc2)cc1 do in these assays?
ST2 IL33 inh: inactive

How did O=c1cc2cc(O)[nH]c(=O)c2c(O)[nH]1 do in these assays?
ST2 IL33 inh: 47.0%*

Results for CCCN1CCN(c2ncnc3sc(C(=O)O)c(C)c23)CC1 ?
ST2 IL33 inh: inactive

How did O=C(NC1CCCCCCC1)C1CCCN1S(=O)(=O)c1cccc2nsnc12 (centres undefined) do in these assays?
ST2 IL33 inh: 33.0%*

What do the screens show for `CC1(C2CCN(Cc3cccc4c3OC(F)(F)O4)CC2)NC(=O)NC1=O` (centres undefined)?
ST2 IL33 inh: inactive

Results for O=C(Nc1ccc(Oc2cccnc2)cc1)C1CCCCN1Cc1ccc2c(c1)CCO2 (centres undefined) ?
ST2 IL33 inh: inactive

Results for COc1ccc(-c2cc(C(=O)Nc3sc4c(c3C(N)=O)CCC(C)C4)no2)cc1OC (centres undefined) ?
ST2 IL33 inh: inactive

How did CCN(CC)C(=NS(=O)(=O)c1ccc(C)cc1)c1ccc(F)cc1 do in these assays?
ST2 IL33 inh: inactive

How did COc1ccc(C2C(C(N)=O)=C(C)Nc3nc(SCc4ccccc4)nn32)cc1OC (centres undefined) do in these assays?
ST2 IL33 inh: inactive

How did Cc1ccccc1C1=N/C(=C\C=C\c2ccccc2)C(=O)O1 do in these assays?
ST2 IL33 inh: 42.0%*

What do the screens show for `Cc1ccccc1NC1=CC(=O)CC(C)(C)C1`?
ST2 IL33 inh: inactive

Results for O=C(CSc1nc2c(c(=O)n1-c1ccc(Cl)cc1)SCC2)Nc1cccc(Cl)c1 ?
ST2 IL33 inh: inactive

What do the screens show for `c1ccc(C2(c3ccccc3)OC(c3cccnc3)Nc3ccccc32)cc1` (centres undefined)?
ST2 IL33 inh: 35.0%*

Results for Cc1cc(NC(=O)c2cccc(=O)[nH]2)n(Cc2ccccc2Cl)n1 ?
ST2 IL33 inh: inactive
